The GenesisPotency data set
About 3,000 (1%) of roughly 290,000 compounds were called active. Cut-off read from the data, not from the text of the source: active = inhibition mostly above about 36% (no sharp cut-off); inactive = mostly below about 34%. Many of the other results were omitted from the sample, so actives are more common in it than they were.

The molecules below were run against T1, Nucleotide-binding oligomerization domain-containing protein 1, Homo sapiens (UniProt Q9Y239) (assay: inhibition of NOD1-driven NF-kB reporter – cell-based, luminescence, uHTS, primary screen (AID 1578)).
T1 sequence (whole entry): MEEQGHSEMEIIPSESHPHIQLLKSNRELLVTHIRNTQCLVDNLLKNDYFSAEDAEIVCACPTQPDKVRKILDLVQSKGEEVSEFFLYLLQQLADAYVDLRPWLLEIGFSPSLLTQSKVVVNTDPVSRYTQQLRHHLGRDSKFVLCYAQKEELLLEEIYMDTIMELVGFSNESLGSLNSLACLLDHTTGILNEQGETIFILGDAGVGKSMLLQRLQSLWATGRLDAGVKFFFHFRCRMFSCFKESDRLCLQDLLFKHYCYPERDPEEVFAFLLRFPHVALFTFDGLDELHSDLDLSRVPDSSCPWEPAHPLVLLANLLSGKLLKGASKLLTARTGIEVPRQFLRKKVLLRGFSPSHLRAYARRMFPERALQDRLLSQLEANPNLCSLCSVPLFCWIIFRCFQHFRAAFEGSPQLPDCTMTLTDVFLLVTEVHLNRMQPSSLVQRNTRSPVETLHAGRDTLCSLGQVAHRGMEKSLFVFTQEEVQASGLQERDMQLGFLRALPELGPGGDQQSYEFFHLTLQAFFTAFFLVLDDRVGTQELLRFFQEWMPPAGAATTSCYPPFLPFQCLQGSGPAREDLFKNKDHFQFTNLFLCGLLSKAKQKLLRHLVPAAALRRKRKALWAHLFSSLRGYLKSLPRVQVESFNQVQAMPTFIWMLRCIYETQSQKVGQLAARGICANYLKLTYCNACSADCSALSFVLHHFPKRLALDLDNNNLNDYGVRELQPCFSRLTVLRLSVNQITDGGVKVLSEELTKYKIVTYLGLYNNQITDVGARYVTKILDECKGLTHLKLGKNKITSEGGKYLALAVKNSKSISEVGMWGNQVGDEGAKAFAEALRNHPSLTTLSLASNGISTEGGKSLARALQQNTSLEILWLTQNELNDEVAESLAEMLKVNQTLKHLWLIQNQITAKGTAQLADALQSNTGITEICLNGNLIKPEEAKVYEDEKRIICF

outcome, active:
Cc1ccc(C)c(OCC(=O)Nc2nc3ccc([N+](=O)[O-])cc3s2)c1C
COc1cccc(NS(=O)(=O)c2ccc3c(c2)CCN3C(C)=O)c1
COc1ccc(C(=O)N/N=C(\c2ccccc2)c2ccccn2)cc1
N#Cc1c(NC(=O)CSc2ncn[nH]2)sc2c1CCCCC2
Br.CCCCCCCCCCn1c2c(c(=N)c3c1CCC3)CCC2
Cc1ccc2[nH]c3c(N4CCN(Cc5ccccc5)CC4)ncnc3c2c1
CNc1nc(-c2ccc3c(c2)CCN3S(=O)(=O)c2ccccc2)c(C)s1
O=C(NC(=C(Cl)Cl)S(=O)(=O)c1ccc(Cl)cc1)c1ccccc1
O=C(Nc1ccccc1C(=O)Nc1nnc(C(F)(F)F)s1)c1ccccc1
CC1(C)CC(N2CCN(C(c3ccccc3)c3ccccc3)CC2)=CC(=[N+]2CCCCC2)C1.[I-]
COc1cc(OC)cc(-c2nnc(NC(=O)c3ccc4c(c3)OCCO4)o2)c1
Cc1ccc(Sc2c(C=O)c3ccccc3n2C)cc1
O=C(Nc1ccccc1C(=O)O)c1cc(S(=O)(=O)Nc2ccccc2)ccc1Cl
O=C(NNC(=O)c1ccccc1OCc1ccccc1)c1ccccc1O
CCOc1ccc2c(c1)C(=NNC(=O)c1ccncc1)c1cc(OCC)ccc1-2
Cc1ncoc1C(=O)NC1CCCc2c1cnn2-c1ccc(C(C)(C)C)cc1 (stereo not given)
Cc1cccc(NC(=O)/C=C/c2ccc([N+](=O)[O-])s2)c1
Cc1ccc2c(c1)[nH]c1c(N3CCN(Cc4ccccc4)CC3)ncnc12
COc1cc(F)ccc1CN1CCC(C(=O)Nc2ccc(Oc3ccccc3)nc2)CC1
O=S1(=O)Nc2c(ccc3cccnc23)-c2ccccc21
Cc1ccnc(NC(=O)Cc2ccc(-c3ccccc3)cc2)c1
O=C(CCl)N1N=C(c2cccs2)CC1c1ccco1 (stereo not given)
Cc1ccc(Nc2cc(C)nn2-c2nc(C)cc(=O)[nH]2)cc1
C=C1C(=O)[C@@]23[C@H](O)C[C@@H]4C(C)(C)CC[C@H](O)[C@@]4(C)[C@@H]2CC[C@@H]1[C@H]3O
O=C(COC(=O)c1ccccc1C(=O)c1ccc(Cl)c([N+](=O)[O-])c1)NC1CC1
COc1ccc2ncn(-c3ccccc3)c2c1
Br.CCCCCCCCn1c2c(c(=N)c3c1CCC3)CCCC2
COc1ccc(CNc2ncnc3ccccc23)cc1
CCc1ccc(CN(C)C(=O)c2cc(COc3cccc4cnccc34)on2)cc1
CC(=O)c1cccc(NC(=O)/C=C/c2ccc([N+](=O)[O-])s2)c1
C/C(=N\NC(=O)c1ccc(Cl)cc1)c1ccccn1
CCOc1ccc(-c2nnc(NC(=O)c3ccc(OCC(C)C)c(OC)c3)o2)cc1
CCCc1nnc(NC(=O)c2nc(S(=O)(=O)Cc3ccc(C)cc3)ncc2Cl)s1
Cc1cc(Nc2nc3ccccc3nc2Cl)n(-c2ccc([N+](=O)[O-])cc2)n1
COc1ccc(N(C(=O)CCl)C(C(=O)NCCc2ccccc2)c2cccs2)cc1 (stereo not given)
Cc1c(CCC(=O)O)c(=O)oc2cc(OCc3ccccc3Br)ccc12
CCOC(=O)c1sc(N2C(=O)C(O)=C(C(=O)c3ccco3)C2c2ccco2)nc1C (stereo not given)
COc1ccc(C(=O)CN2C(=O)c3ccccc3S2(=O)=O)cc1
COc1ccc2c(C#N)c3ccccn3c2c1
COc1ccccc1C(=O)Nc1nc2ccccc2[nH]1
Cn1nccc1C(=O)NC1CCCc2c1cnn2-c1ccc(C(C)(C)C)cc1 (stereo not given)
CC1=Nc2ccccc2/C1=C/c1sc(=N)n(-c2nccs2)c1O
Cc1ccc(S(=O)(=O)Nc2cccc3cccnc23)cc1
Cc1ccc(S(=O)(=O)CC#CCOC(=O)c2ccc([N+](=O)[O-])cc2)cc1
CCc1ccc(NC(=O)c2cnc(N3CCN(c4ccccn4)CC3)c3ccccc23)cc1
Cc1oc2c(F)c(F)c(F)c(F)c2c1S(=O)(=O)Nc1cccc(C(F)(F)F)c1
O=C(Nc1ccc(Cl)c(Cl)c1)Nc1ccccc1NS(=O)(=O)c1cccs1
O=C(CCl)N1N=C(c2ccco2)CC1c1ccco1 (stereo not given)
COc1cc(Nc2nc3ccccc3nc2NS(=O)(=O)c2ccc([N+](=O)[O-])cc2)cc(OC)c1OC
Cc1ccc(C(=O)O/N=C(\N)c2ccccn2)c(C)c1
O=C(NCCCSc1ccccc1)c1cc(Br)ccc1O
Cc1ccccc1-n1nnnc1Sc1nnnn1-c1ccccc1
C/C(=N\NC(=O)c1cccc2ccccc12)c1ccccn1
CCCn1c(SCC(=O)Nc2nc3c(s2)CCCC3)nc2c1c(=O)n(C)c(=O)n2C
O=c1c2ccccc2nc(/C=C/c2cc(Br)ccc2O)n1CCCO
O=C(NC(=S)N(CCCCO)C1CCCCC1)c1sc2ccccc2c1Cl
NC(=O)c1cc2ccncc2c2ccccc12
CCCCN(c1ccccc1)c1ncnc(N)c1[N+](=O)[O-]
O=C1CSc2ccc(C(=O)Nc3cccc(S(=O)(=O)Nc4ccc(Br)cc4)c3)cc2N1
COc1cc(OC)cc(-c2cc3nc(C)c(CCC(=O)O)c(C)n3n2)c1
Oc1c(Cl)cc(Cl)c2cccnc12
COc1cccc(Nc2nc(NCCO)c3ccccc3n2)c1.Cl
CCOc1cccc(-c2c(C(=O)N/N=C(\C)c3ccccn3)nnn2-c2nonc2N)c1
CC(C)n1c(CN(C)Cc2ccccc2)nc2c1c(=O)n(C)c(=O)n2C
CCn1nc(C)c(NC(=O)/C=C/c2ccc(OC)c(COc3ccc(Br)cc3)c2)c1C
Cn1c(SC2=CS(=O)(=O)c3ccccc32)nc2ccccc21
O=C(Nc1ccccc1C(=O)O)c1cc(S(=O)(=O)N2CCCCC2)c(Cl)cc1Cl
CCCCCCc1cc2cc(S(=O)(=O)c3ccc(Cl)cc3)c(=O)oc2cc1O
O=C(CCl)c1cc2c3c(c1)CC(=O)N3CCC2
Cc1nn(Cc2ccc(Cl)cc2)c(C)c1NC(=O)c1noc2c1CCc1ccccc1-2
C[C@@H]1C[C@@H]2O[C@H]2/C=C\C=C\C(=O)Cc2c(Cl)c(O)cc(O)c2C(=O)O1
CN(C)S(=O)(=O)c1cccc(NC(=O)CSc2cccc3cccnc23)c1
N=C1SCC(=O)N1c1ncc(Cc2ccc(F)cc2)s1
Br.CCCCCCCCn1c2c(c(=N)c3ccccc31)CCC2
C/C(=N\NC(=O)c1cccc(Br)c1)c1ccccn1
COc1ccc(NC(=O)/C(Cl)=C(/Cl)S(=O)Cc2ccc(Cl)cc2)cn1 (stereo not given)
CCCS(=O)(=O)c1nnnn1-c1cccc(OC)c1
CCC(C)N(CC(=O)Nc1cccc(C)c1C)C(=O)CCl (stereo not given)
Cc1csc2ncnc(N3CCN(C(=S)Nc4ccc(C(F)(F)F)cc4)CC3)c12
O=C(Oc1c(-c2ccccc2)c(=O)n2c3c(cccc13)CC2)c1ccccc1
COc1cc(NC(=O)COc2cc(O)c3c(c2)OC(C)(C)CC3=O)cc(OC)c1OC
COc1ccc(-n2cnc3ccccc32)cc1
COc1ccc(CCNc2ncnc3sccc23)cc1OC
CCc1nnc(NC(=O)c2nc(S(=O)(=O)Cc3ccc(C)cc3)ncc2Cl)s1
O=[N+]([O-])c1ccccc1S(=O)(=O)Nc1cccc2cccnc12
Nc1ncnc(NCc2ccc(F)cc2)c1[N+](=O)[O-]
NC(=O)c1sc2nc3c(c(-c4ccco4)c2c1N)CCCC3
C=CS(=O)(=O)c1ccc(Oc2ccc(S(=O)(=O)C=C)cc2)cc1
C=CCSc1nc2ccccc2n1C(=O)/C=C/c1ccc(OC)c(OC)c1
COc1ccccc1CN(Cc1nc2ccccc2c(=O)[nH]1)S(=O)(=O)c1ccc2ccccc2c1
COc1ccc(NS(=O)(=O)c2cccc(NC(=O)c3ccc(S(=O)(=O)N4CCCCCC4)cc3)c2)cc1
O=C(Nc1ccc(S(=O)(=O)N2CCCCC2)cc1)c1ccc(CN2CCOCC2)cc1
COc1cc(/C=C/C(=O)c2ccc(NS(=O)(=O)c3ccc(C)cc3)cc2)cc(OC)c1O
Cc1cc(Cl)c(S(=O)(=O)N2CCN(c3ccc(F)cc3)CC2)cc1OCC(=O)NC1CCCCC1
CCOc1ccc(Nc2nc(N)nc(CCl)n2)cc1
Cc1c([N+](=O)[O-])c2ccc(O)cc2n1-c1ccccc1
CCOC(=O)c1c(NC(=S)NCCc2ccccc2)sc2c1CC(C(C)C)OC2 (stereo not given)
CCN(CC)S(=O)(=O)c1cccc(-n2c(O)c(C=Nc3ccccc3C(=O)O)c3ccccc3c2=O)c1
COc1cc(/C=C/c2ccc3cccc(O)c3n2)ccc1O
CC(=O)c1ccc(N2CCN(S(=O)(=O)c3ccc4c(c3)CC(C)N4C(C)=O)CC2)cc1 (stereo not given)
O=C(COc1ccc(Br)cc1Cl)NC(=S)N1CCc2ccccc21
Cc1sc2nc(SCc3ccc(C(=O)O)cc3)n(Cc3ccco3)c(=O)c2c1C
CN(Cc1ccccc1)C1=CC(=[N+]2CCCCC2)CC(C)(C)C1.[I-]
O=[N+]([O-])c1cc(Cl)c(O)c2ncccc12
COc1ccc(NC(=O)/C(Cl)=C(/Cl)S(=O)(=O)Cc2ccc(C)cc2)cn1
